The values that follow come from PubChem BioAssay.

Calls of active or inactive are those of the source. Unless noted, how the calls were made is not given here.

Experiment [1] is described as follows: compounds binding Alexa647 anti-His antibody – biochemical, small-molecule microarray, 635 nm fluorescence, artefact control for SMM control protein annotation, primary screen (AID 1128).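 Further: score merges feature fluorescence with signal-to-noise for each printed compound spot.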 Conditions: higher = more signal.
Experiment [2] has as its system Human papillomavirus type 1a E7 protein (residues 1-88). The experiment is described as follows: HPV1a E7 small-molecule binders, primary screen, biochemical, small-molecule microarray, residues 1-88, 635 nm (AID 1129). Particulars: small-molecule microarray binding, fluorescence 635 nm; higher = more signal.
The target in experiment [3] is Focal adhesion kinase 1 (Homo sapiens) (UniProt Q05397). In words: PTK2 protein binding on printed compound slides – biochemical, small-molecule microarray, 635/667 nm fluorescence, BSA, DTT, primary screen (AID 1130).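 Further: composite of spot emission at 667 nm and signal to noise over triplicate slides.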 Particulars: 635 nm fluorescence, higher = more signal.
Focal adhesion kinase 1 (Homo sapiens), sequence (Q05397 whole entry, looked up): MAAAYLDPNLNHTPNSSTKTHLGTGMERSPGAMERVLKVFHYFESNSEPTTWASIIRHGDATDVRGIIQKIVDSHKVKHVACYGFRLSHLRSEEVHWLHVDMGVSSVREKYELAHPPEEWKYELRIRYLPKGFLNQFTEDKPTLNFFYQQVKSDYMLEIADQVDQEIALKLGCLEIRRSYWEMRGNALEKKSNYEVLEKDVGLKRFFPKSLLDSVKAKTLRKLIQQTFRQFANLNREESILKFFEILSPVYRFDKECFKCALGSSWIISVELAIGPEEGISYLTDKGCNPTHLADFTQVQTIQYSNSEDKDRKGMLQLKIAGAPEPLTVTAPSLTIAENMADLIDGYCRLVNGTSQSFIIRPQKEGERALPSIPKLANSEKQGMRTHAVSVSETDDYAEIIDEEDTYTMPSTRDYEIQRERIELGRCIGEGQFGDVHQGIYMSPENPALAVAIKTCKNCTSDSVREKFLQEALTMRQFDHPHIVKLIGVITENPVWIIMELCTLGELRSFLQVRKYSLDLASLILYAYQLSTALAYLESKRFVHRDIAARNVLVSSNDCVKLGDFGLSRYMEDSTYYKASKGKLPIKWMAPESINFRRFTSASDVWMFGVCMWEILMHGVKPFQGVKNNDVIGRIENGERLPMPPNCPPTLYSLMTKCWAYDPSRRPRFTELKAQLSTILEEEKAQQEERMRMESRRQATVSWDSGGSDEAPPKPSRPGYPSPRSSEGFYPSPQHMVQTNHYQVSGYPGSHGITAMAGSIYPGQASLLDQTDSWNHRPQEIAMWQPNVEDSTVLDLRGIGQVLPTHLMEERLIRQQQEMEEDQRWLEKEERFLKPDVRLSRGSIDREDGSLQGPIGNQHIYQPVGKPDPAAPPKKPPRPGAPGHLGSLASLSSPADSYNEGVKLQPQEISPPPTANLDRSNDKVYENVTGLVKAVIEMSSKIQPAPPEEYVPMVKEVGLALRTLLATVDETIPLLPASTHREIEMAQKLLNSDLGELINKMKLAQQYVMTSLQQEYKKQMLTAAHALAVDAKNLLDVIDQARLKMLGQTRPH
Experiment [4] deals with Fibrinogen (Alexa647-labelled). In words: Alexa647-fibrinogen binding to printed small molecules – biochemical, small-molecule microarray, 635/667 nm fluorescence, artefact control for SMM control-protein annotation, profiling panel (AID 1131).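 Further: z-score merges 667 nm fluorescence with per-spot signal-to-noise over triplicate slides.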 Particulars: fibrinogen-A647 binding fluorescence, higher = more signal.
Experiment [5] addresses Follistatin (Homo sapiens) (UniProt P19883). In words: FST protein binding to printed compounds – biochemical, small-molecule microarray, 635/667 nm fluorescence, primary screen (AID 1132). Conditions: 635 nm fluorescence, higher = more signal.
Experiment [6] addresses Fibroblast growth factor 2 (Homo sapiens) (UniProt P09038). The experiment is described as follows: basic fibroblast growth factor binding to printed compounds – biochemical, small-molecule microarray, 635/667 nm fluorescence, primary screen (AID 1133). Particulars: FGF2, fluorescence 635/667, higher = more signal.
A short description of experiment [7]: JC-1 mitochondrial potential readout, lung cancer cells – cell-based, A549, JC-1 fluorescence, basal, 24 h, 100 nL, profiling panel (AID 1138).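 Further: A549 lung adenocarcinoma cells under basal conditions with no added stimulus; test concentration not given here.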 Particulars: higher = more signal.
For another experiment, the system named is Lefty1. In words: Lefty1 protein binding to printed compounds – biochemical, small-molecule microarray, 635/667 nm fluorescence, primary screen (AID 1139). Particulars: fluorescence 635/667, higher = more signal.
The subject of experiment [8] is wheat germ agglutinin (Triticum aestivum), Alexa647-labelled. In words: Alexa647-WGA lectin binding to printed small molecules – biochemical, small-molecule microarray, 635/667 nm fluorescence, artefact control for SMM control-protein annotation, profiling panel (AID 1140).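 Further: score merges 667 nm feature emission with signal to noise over triplicate slides.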 Particulars: WGA-A647 binding, 635 nm fluorescence, higher = more signal.
Experiment [9] has as its target Luciferin 4-monooxygenase (Photinus pyralis) (UniProt P08659). The experiment is described as follows: inhibition of purified Photinus pyralis luciferase – biochemical, luminescence, purified enzyme, 2006 set, primary screen (AID 1141).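 Further: cell-free assay with purified firefly luciferase at 100 ng per well in PBS; test concentration not given here.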 Conditions: purified firefly luciferase, SteadyGlo luminescence, 30 min; higher = more signal, called active from +8 up or from −8 down.

Experiment [10] concerns Wnt5a (protein binding on small-molecule microarray). The experiment is described as follows: small molecules binding Wnt5a protein – biophysical, small-molecule microarray, 635/667 nm fluorescence, primary screen (AID 1142).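 Further: fluorescence read at 667 nm with signal to noise per printed feature.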 Conditions: 635 nm fluorescence, higher = more signal.
The nature of experiment [11]: ATP-based viability of Huh7 replicon cells – cell-based, CellTiter-Glo luminescence, basal, 48 h, cytotoxicity control for HCV replication inhibitor project, primary screen (AID 1143).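 Further: Huh7 hepatoma cells carrying a hepatitis C replication reporter with no stimulus; test concentration not given here.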 Particulars: higher = more signal, called active from +8 up or from −8 down. For orientation: In antiviral work, replicon cells carry a viral genome segment that copies itself.
Experiment [12] in a line: Pseudomonas biofilm growth suppression – PAO1 strain, BacTiter-Glo luminescence, LB-PBS, primary screen (AID 1144). Particulars: P. aeruginosa PAO1 biofilm, 12 h, higher = more signal.
Experiment [13] is described as follows: basal CRE-LacZ reporter activity in PC12 – cell-based, unstimulated, primary screen (AID 1145). Conditions: no forskolin, luminescence, 4.5 h, higher = more signal, called active from +8 up or from −8 down.
Experiment [14] in a line: forskolin-driven CRE-LacZ activity in PC12 – cell-based, CRE-LacZ reporter, forskolin-stimulated, primary screen (AID 1146).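 Further: PC12 cells with 6xCRE LacZ reporter stimulated by forskolin 10 µM; beta-galactosidase reporter signal reflecting CREB driven transcription.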 Particulars: luminescence, 4.5 h, higher = more signal, called active from +8 up or from −8 down.
The target in experiment [15] is Streptavidin (Streptomyces avidinii) (UniProt P22629). In words: compounds binding control protein streptavidin – biophysical, small-molecule microarray, 635/667 nm fluorescence, artefact control for SMM compound annotation, primary screen (AID 1147).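 Further: signal reflects streptavidin binding to arrayed compounds as a control protein.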 Particulars: higher = more signal.
Streptavidin (Streptomyces avidinii), sequence (P22629 whole entry, looked up): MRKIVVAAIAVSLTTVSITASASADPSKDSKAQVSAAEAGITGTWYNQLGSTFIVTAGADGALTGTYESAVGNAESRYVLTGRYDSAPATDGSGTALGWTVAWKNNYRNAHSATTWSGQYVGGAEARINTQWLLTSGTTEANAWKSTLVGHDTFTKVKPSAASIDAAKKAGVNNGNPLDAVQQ
The nature of experiment [16]: probe aInhba binding on compound microarray – biochemical, small-molecule microarray, 635/667 nm fluorescence, primary screen (AID 1148).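 Further: score merges 667nm spot fluorescence with signal-to-noise for antibody binding to printed compounds.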 Particulars: higher = more signal.
Experiment [17] deals with Torsin-1A (Homo sapiens) (UniProt O14656). In words: TOR1A wild-type binding on microarray – cell lysate, small-molecule microarray, lysate, 635/667 nm, primary screen (AID 1149). Particulars: COS7 hTOR1A-WT lysate, 635 nm fluorescence, higher = more signal.
Torsin-1A (Homo sapiens), sequence (O14656 whole entry, looked up): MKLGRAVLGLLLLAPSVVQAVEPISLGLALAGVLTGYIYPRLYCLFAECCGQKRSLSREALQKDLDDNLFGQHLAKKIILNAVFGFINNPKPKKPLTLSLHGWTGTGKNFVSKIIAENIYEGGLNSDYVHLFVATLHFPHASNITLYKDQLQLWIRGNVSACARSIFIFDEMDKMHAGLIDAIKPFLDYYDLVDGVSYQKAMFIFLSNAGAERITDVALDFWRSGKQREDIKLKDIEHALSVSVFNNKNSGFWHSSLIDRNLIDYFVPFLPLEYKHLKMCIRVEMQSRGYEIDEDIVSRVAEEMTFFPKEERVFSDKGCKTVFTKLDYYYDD
Experiment [18] has the same target. The experiment is described as follows: torsin A mutant lysate binding on microarrays – cell lysate, small-molecule microarray, COS7 lysate, 635/667 nm fluorescence, primary screen (AID 1150).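 Further: score pools 667 nm emission and signal to noise measuring lysate protein binding.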 Conditions: COS7 hTOR1A mutant lysate, 635 nm fluorescence, higher = more signal.
Experiment [19] relates to Sonic hedgehog protein (Shh). The experiment is described as follows: Sonic hedgehog microarray binding compounds – biochemical, small-molecule microarray, 635/667 nm fluorescence, primary screen (AID 1151).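 Further: Shh protein binding to compounds spotted on small-molecule microarray slides; score combines spot fluorescence intensity with signal-to-noise across triplicate slides.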 Particulars: 635 nm fluorescence, higher = more signal.

Luciferin 4-monooxygenase (Photinus pyralis), sequence (P08659 whole entry, looked up): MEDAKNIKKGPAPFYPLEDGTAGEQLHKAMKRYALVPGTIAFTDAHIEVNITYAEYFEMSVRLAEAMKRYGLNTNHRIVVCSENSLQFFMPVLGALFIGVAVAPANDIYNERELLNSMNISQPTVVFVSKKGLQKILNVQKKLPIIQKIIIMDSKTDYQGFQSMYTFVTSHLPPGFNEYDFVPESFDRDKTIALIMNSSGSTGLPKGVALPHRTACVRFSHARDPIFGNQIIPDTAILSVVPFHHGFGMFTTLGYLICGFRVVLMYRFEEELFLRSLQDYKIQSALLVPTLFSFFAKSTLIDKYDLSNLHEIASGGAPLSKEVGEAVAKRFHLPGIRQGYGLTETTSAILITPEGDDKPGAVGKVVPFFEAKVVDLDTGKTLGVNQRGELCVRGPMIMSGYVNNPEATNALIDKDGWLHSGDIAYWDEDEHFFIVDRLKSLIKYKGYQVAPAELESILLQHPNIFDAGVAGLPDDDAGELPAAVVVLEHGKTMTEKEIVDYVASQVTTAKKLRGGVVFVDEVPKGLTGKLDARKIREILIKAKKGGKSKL
Follistatin (Homo sapiens), sequence (P19883 whole entry, looked up): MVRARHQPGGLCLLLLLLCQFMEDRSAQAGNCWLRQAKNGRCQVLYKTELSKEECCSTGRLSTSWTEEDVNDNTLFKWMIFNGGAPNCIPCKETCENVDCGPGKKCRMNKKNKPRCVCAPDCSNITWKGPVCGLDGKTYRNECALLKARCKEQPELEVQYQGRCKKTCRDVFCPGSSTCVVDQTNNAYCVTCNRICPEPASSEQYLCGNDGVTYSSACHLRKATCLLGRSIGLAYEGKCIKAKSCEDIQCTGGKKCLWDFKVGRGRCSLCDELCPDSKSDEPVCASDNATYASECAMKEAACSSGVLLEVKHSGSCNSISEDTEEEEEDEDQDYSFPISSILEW
Fibroblast growth factor 2 (Homo sapiens), sequence (P09038 whole entry, looked up): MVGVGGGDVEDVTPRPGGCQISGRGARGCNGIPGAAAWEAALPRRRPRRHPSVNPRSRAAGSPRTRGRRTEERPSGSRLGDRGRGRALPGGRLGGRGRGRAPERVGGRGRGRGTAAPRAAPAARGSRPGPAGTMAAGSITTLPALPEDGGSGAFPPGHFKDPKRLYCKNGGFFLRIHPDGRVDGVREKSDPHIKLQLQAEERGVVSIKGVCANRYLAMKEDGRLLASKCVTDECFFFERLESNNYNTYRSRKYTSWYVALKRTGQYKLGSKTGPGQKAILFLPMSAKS

In the case of `CCOC(=O)CCN1C(=O)[C@H]2[C@H]3[C@H](O)[C@H](O)CC(=NNC(=O)OCc4ccccc4)[C@@H]3CC[C@H]2C1=O`, the composite z-score in [1] came out at 0.553; in experiment [2], 0.687; in experiment [3] it was 0.538; in experiment [4], 0.986; in experiment [5], 0.937; in experiment [6], 0.55. The composite z-score was 0.699 in the experiment with Lefty1; 0.304 in experiment [8]; 0.109 in experiment [10]; 0.551 in experiment [15]; -0.218 in [16]; 0.701 with Torsin-1A (Homo sapiens) [17]. In addition, the composite z-score in the experiment with Torsin-1A (Homo sapiens) [18] stood at 0.672; in experiment [19] it was 1.26. The z-score in [7] was 0.319; in [9] it was 0.195 (inactive); in experiment [11], 0.13 (inactive); in experiment [12], -0.143 (inactive); in experiment [13] it was 0.161 (inactive); in experiment [14], -0.244 (inactive).
With `Cc1ccc(S(=O)(=O)OC[C@H]2CN3[C@H](c4ccc(Br)cc4)[C@@H](C)CC[C@H]3C(=O)O2)cc1`, the composite z-score was found to be 0.924 in experiment [1]; 0.269 in experiment [2]; 0.0817 in experiment [3]; 0.596 in experiment [4]; 1.1 in experiment [5]; 1.45 in [6]. Moreover, the composite z-score was 0.198 in the experiment with Lefty1; 0.11 in experiment [8]; 0.114 in experiment [10]; 0.487 in experiment [15]; -0.128 in experiment [16]; 0.782 with Torsin-1A (Homo sapiens) [17]. The results for the composite z-score (in the experiment with Torsin-1A (Homo sapiens) [18]; in [19]) were 0.44 and 0.362, respectively. Further, the z-score in experiment [7] is 1.78; in [9], -0.849 (inactive); in experiment [11], -1.25 (inactive); in experiment [12] it was -1.43 (inactive); in experiment [13], 2.01 (inactive); in experiment [14], 0.535 (inactive).
Regarding `CCOC(=O)[C@H](Cc1ccccc1)NC(=O)CCC1CC(OC(=O)NCCc2ccc(F)cc2)CC2(CCCC(COC(=O)NCC3CCCCC3)O2)O1` (stereo not given in full), the composite z-score was found to be 0.542 in experiment [1]; 0.816 in [2]; 0.465 in [3]; 0.656 in experiment [4]; 0.857 in experiment [5]; 0.238 in [6]. In addition, the composite z-score in the experiment with Lefty1 was 1.21; in experiment [8], 0.395; in experiment [10] it was 0.0457; in experiment [15], 0.644; in experiment [16], 0.0074; with Torsin-1A (Homo sapiens) [17] it was 0.846. The composite z-score amounted to 0.438 in the experiment with Torsin-1A (Homo sapiens) [18] and 1.23 in experiment [19]. For the same compound, the z-score in [7] was 0.812; in [9], 0.356 (inactive); in experiment [11] it was -0.224 (inactive); in experiment [12] it was -1.12 (inactive); in [13] it was 0.29 (inactive); in experiment [14] it was 0.624 (inactive).
With `O=C1CCCC=C1C(O)CCCCBr` (stereo not given), the composite z-score in experiment [1] is 3.06; in experiment [2] it was 0.466; in experiment [3], -0.0308; in experiment [4], 0.798; in experiment [5], 1.01; in experiment [6] it was 0.306. The composite z-score is 0.564 in the experiment with Lefty1; 1.28 in [8]; 0.0756 in [10]; 1.51 in [15]; -0.0523 in [16]; 0.201 with Torsin-1A (Homo sapiens) [17]. Further, the results for the composite z-score (with Torsin-1A (Homo sapiens) [18]; in [19]) were 0.686 and 0.333, respectively. For the same compound, the z-score in experiment [7] is 1.04; in [9], -1.97 (inactive); in experiment [11] it was -3.99 (inactive); in experiment [12] it was -0.548 (inactive); in [13] it was 1.37 (inactive); in experiment [14] it was 27 (active).
Regarding `COC(=O)CC=C[C@@H](C)[C@@H](C=NOC[C@H]1O[C@H](c2ccccc2)C=C[C@@H]1Oc1ccc(OC)cc1)NS(=O)(=O)c1ccc(C)cc1`, the composite z-score in experiment [1] was -1.16; in experiment [2] it was -1.1; in [3], -0.217; in experiment [4] it was -0.85; in [5], -1.04; in experiment [6] it was -0.528. Further, the composite z-score in the experiment on Lefty1 is -1.11; in [8], -0.542; in experiment [10], -0.308; in experiment [15] it was -0.184; in experiment [16] it was -0.23; in the experiment with Torsin-1A (Homo sapiens) [17] it was -1.46. The composite z-score with Torsin-1A (Homo sapiens) [18] was 0.339; in experiment [19], -0.863. The z-score is -0.173 in experiment [7]; 0.847 (inactive) in [9]; -0.588 (inactive) in [11]; -0.00695 (inactive) in experiment [12]; 3.13 (inactive) in [13]; 0.519 (inactive) in experiment [14].
